# In the supplement of paper PMC4466140:
# How the values were obtained:
# Experiment in all cases: SPOT peptide array binding signal intensity (averaged, normalized) (arbitrary units (background-subtracted, floor 0; scale differs between SH3 domains)); higher = stronger binding of the SH3 domain to the peptide
# [1] = target: AgAbp1
# Procedure, shortened: (§1)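 GST-fused SH3 domains, from four yeast species, were produced in E. coli BL21(DE3) and captured on glutathione Sepharose. Membranes of cellulose carrying synthetic 15-mer peptides, in which cysteines had been replaced by serines, were exposed to each domain at 10 μg/ml overnight at 4°C in TBS-based blocking buffer. After anti-GST antibody, an HRP anti-mouse secondary and luminol, spots were imaged and quantified using Genespotter. Binding signal is normalized and background-subtracted spot intensity, averaged over replicates, in arbitrary units that differ between domains.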
# [2] = target: AgBbc1
# Procedure, shortened: as §1
# [3] = target: AgBem1-D1
# Procedure, shortened: as §1
# [4] = target: AgBzz1-D1
# Procedure, shortened: as §1
# [5] = target: AgBzz1-D2
# Procedure, shortened: as §1
# [6] = target: AgCyk3
# Procedure, shortened: as §1
# [7] = target: AgFus1
# Procedure, shortened: as §1
# [8] = target: AgHof1
# Procedure, shortened: as §1
# [9] = target: AgHse1
# Procedure, shortened: as §1
# [10] = target: AgLsb1
# Procedure, shortened: as §1
# [11] = target: AgLsb4
# Procedure, shortened: as §1
# [12] = target: AgMyo5
# Procedure, shortened: as §1
# [13] = target: AgNbp2
# Procedure, shortened: as §1
# [14] = target: AgRvs167
# Procedure, shortened: as §1
# [15] = target: AgSho1
# Procedure, shortened: as §1
# [16] = target: AgSla1-D1-D2
# Procedure, shortened: as §1
# [17] = target: AgSla1-D3
# Procedure, shortened: as §1
# [18] = target: CaAbp1-D1
# Procedure, shortened: as §1
# [19] = target: CaAbp1-D2
# Procedure, shortened: as §1
# [20] = target: CaBbc1
# Procedure, shortened: as §1
# [21] = target: CaBem1-D1
# Procedure, shortened: as §1
# [22] = target: CaBzz1-D1
# Procedure, shortened: as §1
# [23] = target: CaBzz1-D2
# Procedure, shortened: as §1
# [24] = target: CaCyk3
# Procedure, shortened: as §1
# [25] = target: CaFus1
# Procedure, shortened: as §1
# [26] = target: CaHof1
# Procedure, shortened: as §1
# [27] = target: CaHse1
# Procedure, shortened: as §1
# [28] = target: CaLsb1
# Procedure, shortened: as §1
# [29] = target: CaLsb4
# Procedure, shortened: as §1
# [30] = target: CaMyo5
# Procedure, shortened: as §1
# [31] = target: CaNbp2
# Procedure, shortened: as §1
# [32] = target: CaRvs167
# Procedure, shortened: as §1
# [33] = target: CaRvs167-3
# Procedure, shortened: as §1
# [34] = target: CaSho1
# Procedure, shortened: as §1
# [35] = target: CaSla1-D1-D2
# Procedure, shortened: as §1
# [36] = target: CaSla1-D3
# Procedure, shortened: as §1
# [37] = target: ScAbp1
# Procedure, shortened: as §1
# [38] = target: ScBbc1
# Procedure, shortened: as §1
# [39] = target: ScBem1-D1
# Procedure, shortened: as §1
# [40] = target: ScBzz1-D1
# Procedure, shortened: as §1
# [41] = target: ScBzz1-D2
# Procedure, shortened: as §1
# [42] = target: ScCyk3
# Procedure, shortened: as §1
# [43] = target: ScFus1
# Procedure, shortened: as §1
# [44] = target: ScHof1
# Procedure, shortened: as §1
# [45] = target: ScHse1
# Procedure, shortened: as §1
# [46] = target: ScLsb1
# Procedure, shortened: as §1
# [47] = target: ScLsb2
# Procedure, shortened: as §1
# [48] = target: ScLsb3
# Procedure, shortened: as §1
# [49] = target: ScLsb4
# Procedure, shortened: as §1
# [50] = target: ScMyo3
# Procedure, shortened: as §1
# [51] = target: ScMyo5
# Procedure, shortened: as §1
# [52] = target: ScNbp2
# Procedure, shortened: as §1
# [53] = target: ScPex13
# Procedure, shortened: as §1
# [54] = target: ScRvs167
# Procedure, shortened: as §1
# [55] = target: ScSho1
# Procedure, shortened: as §1
# [56] = target: ScSla1-D1-D2
# Procedure, shortened: as §1
# [57] = target: ScSla1-D3
# Procedure, shortened: as §1
# [58] = target: SpAbp1-D1
# Procedure, shortened: as §1
# [59] = target: SpBbc1
# Procedure, shortened: as §1
# [60] = target: SpBzz1-D1
# Procedure, shortened: as §1
# [61] = target: SpBzz1-D2
# Procedure, shortened: as §1
# [62] = target: SpCyk3
# Procedure, shortened: as §1
# [63] = target: SpHof1
# Procedure, shortened: as §1
# [64] = target: SpHof1-2
# Procedure, shortened: as §1
# [65] = target: SpHof1-3
# Procedure, shortened: as §1
# [66] = target: SpHse1
# Procedure, shortened: as §1
# [67] = target: SpLsb1
# Procedure, shortened: as §1
# [68] = target: SpLsb4
# Procedure, shortened: as §1
# [69] = target: SpMyo1
# Procedure, shortened: as §1
# [70] = target: SpNbp2
# Procedure, shortened: as §1
# [71] = target: SpPex13
# Procedure, shortened: as §1
# [72] = target: SpRvs167
# Procedure, shortened: as §1
# [73] = target: SpSla1-D1-D2
# Procedure, shortened: as §1
# [74] = target: SpSla1-D3
# Procedure, shortened: as §1
binder,measurement,setting,value
DRIRMFIRFPKFLLE,SPOT peptide array binding signal intensity,[1],9.5
same,SPOT peptide array binding signal intensity,[2],5
same,SPOT peptide array binding signal intensity,[3],153
same,SPOT peptide array binding signal intensity,[4],12
same,SPOT peptide array binding signal intensity,[5],20
same,SPOT peptide array binding signal intensity,[6],5.5
same,SPOT peptide array binding signal intensity,[7],524
same,SPOT peptide array binding signal intensity,[8],27.5
same,SPOT peptide array binding signal intensity,[9],1880
same,SPOT peptide array binding signal intensity,[10],1
same,SPOT peptide array binding signal intensity,[11],105
same,SPOT peptide array binding signal intensity,[12],0.5
same,SPOT peptide array binding signal intensity,[13],278
same,SPOT peptide array binding signal intensity,[14],4.33
same,SPOT peptide array binding signal intensity,[15],132
same,SPOT peptide array binding signal intensity,[16],236
same,SPOT peptide array binding signal intensity,[17],5.5
same,SPOT peptide array binding signal intensity,[18],470
same,SPOT peptide array binding signal intensity,[19],318
same,SPOT peptide array binding signal intensity,[20],22.2
same,SPOT peptide array binding signal intensity,[21],27
same,SPOT peptide array binding signal intensity,[22],4
same,SPOT peptide array binding signal intensity,[23],6.75
same,SPOT peptide array binding signal intensity,[24],30.5
same,SPOT peptide array binding signal intensity,[25],1830
same,SPOT peptide array binding signal intensity,[26],0.5
same,SPOT peptide array binding signal intensity,[27],191
same,SPOT peptide array binding signal intensity,[28],0.5
same,SPOT peptide array binding signal intensity,[29],108
same,SPOT peptide array binding signal intensity,[30],42.5
same,SPOT peptide array binding signal intensity,[31],1050
same,SPOT peptide array binding signal intensity,[32],238
same,SPOT peptide array binding signal intensity,[33],413
same,SPOT peptide array binding signal intensity,[34],1280
same,SPOT peptide array binding signal intensity,[35],67
same,SPOT peptide array binding signal intensity,[36],182
same,SPOT peptide array binding signal intensity,[37],52.5
same,SPOT peptide array binding signal intensity,[38],1.5
same,SPOT peptide array binding signal intensity,[39],3
same,SPOT peptide array binding signal intensity,[40],16
same,SPOT peptide array binding signal intensity,[41],12.5
same,SPOT peptide array binding signal intensity,[42],62
same,SPOT peptide array binding signal intensity,[43],601
same,SPOT peptide array binding signal intensity,[44],1.25
same,SPOT peptide array binding signal intensity,[45],1400
same,SPOT peptide array binding signal intensity,[46],≤ 0
same,SPOT peptide array binding signal intensity,[47],≤ 0
same,SPOT peptide array binding signal intensity,[48],87
same,SPOT peptide array binding signal intensity,[49],19
same,SPOT peptide array binding signal intensity,[50],1
same,SPOT peptide array binding signal intensity,[51],1
same,SPOT peptide array binding signal intensity,[52],356
same,SPOT peptide array binding signal intensity,[53],14.8
same,SPOT peptide array binding signal intensity,[54],22.7
same,SPOT peptide array binding signal intensity,[55],870
same,SPOT peptide array binding signal intensity,[56],48.5
same,SPOT peptide array binding signal intensity,[57],69
same,SPOT peptide array binding signal intensity,[58],334
same,SPOT peptide array binding signal intensity,[59],2.5
same,SPOT peptide array binding signal intensity,[60],103
same,SPOT peptide array binding signal intensity,[61],5.5
same,SPOT peptide array binding signal intensity,[62],16
same,SPOT peptide array binding signal intensity,[63],264
same,SPOT peptide array binding signal intensity,[64],35.8
same,SPOT peptide array binding signal intensity,[65],1130
same,SPOT peptide array binding signal intensity,[66],1300
same,SPOT peptide array binding signal intensity,[67],1.25
same,SPOT peptide array binding signal intensity,[68],139
same,SPOT peptide array binding signal intensity,[69],10.8
same,SPOT peptide array binding signal intensity,[70],957
same,SPOT peptide array binding signal intensity,[71],38
same,SPOT peptide array binding signal intensity,[72],40.3
same,SPOT peptide array binding signal intensity,[73],≤ 0
same,SPOT peptide array binding signal intensity,[74],49
VQQDSLPKLPFRSWG,SPOT peptide array binding signal intensity,[1],9.5
same,SPOT peptide array binding signal intensity,[2],38.2
same,SPOT peptide array binding signal intensity,[3],3.5
same,SPOT peptide array binding signal intensity,[4],68.5
same,SPOT peptide array binding signal intensity,[5],5.5
same,SPOT peptide array binding signal intensity,[6],29
same,SPOT peptide array binding signal intensity,[7],≤ 0
same,SPOT peptide array binding signal intensity,[8],368
same,SPOT peptide array binding signal intensity,[9],1
same,SPOT peptide array binding signal intensity,[10],295
same,SPOT peptide array binding signal intensity,[11],3220
same,SPOT peptide array binding signal intensity,[12],≤ 0
same,SPOT peptide array binding signal intensity,[13],≤ 0
same,SPOT peptide array binding signal intensity,[14],83.3
same,SPOT peptide array binding signal intensity,[15],20
same,SPOT peptide array binding signal intensity,[16],≤ 0
same,SPOT peptide array binding signal intensity,[17],≤ 0
same,SPOT peptide array binding signal intensity,[18],16
same,SPOT peptide array binding signal intensity,[19],13
same,SPOT peptide array binding signal intensity,[20],220
same,SPOT peptide array binding signal intensity,[21],≤ 0
same,SPOT peptide array binding signal intensity,[22],53
same,SPOT peptide array binding signal intensity,[23],27.5
same,SPOT peptide array binding signal intensity,[24],8
same,SPOT peptide array binding signal intensity,[25],24
same,SPOT peptide array binding signal intensity,[26],4
same,SPOT peptide array binding signal intensity,[27],9.25
same,SPOT peptide array binding signal intensity,[28],≤ 0
same,SPOT peptide array binding signal intensity,[29],6890
same,SPOT peptide array binding signal intensity,[30],0.5
same,SPOT peptide array binding signal intensity,[31],14.5
same,SPOT peptide array binding signal intensity,[32],1260
same,SPOT peptide array binding signal intensity,[33],8.5
same,SPOT peptide array binding signal intensity,[34],27
same,SPOT peptide array binding signal intensity,[35],14
same,SPOT peptide array binding signal intensity,[36],1.5
same,SPOT peptide array binding signal intensity,[37],6.5
same,SPOT peptide array binding signal intensity,[38],3.75
same,SPOT peptide array binding signal intensity,[39],0.5
same,SPOT peptide array binding signal intensity,[40],≤ 0
same,SPOT peptide array binding signal intensity,[41],8
same,SPOT peptide array binding signal intensity,[42],2
same,SPOT peptide array binding signal intensity,[43],≤ 0
same,SPOT peptide array binding signal intensity,[44],178
same,SPOT peptide array binding signal intensity,[45],25
same,SPOT peptide array binding signal intensity,[46],85.5
same,SPOT peptide array binding signal intensity,[47],38.5
same,SPOT peptide array binding signal intensity,[48],5130
same,SPOT peptide array binding signal intensity,[49],3050
same,SPOT peptide array binding signal intensity,[50],≤ 0
same,SPOT peptide array binding signal intensity,[51],≤ 0
same,SPOT peptide array binding signal intensity,[52],≤ 0
same,SPOT peptide array binding signal intensity,[53],2500
same,SPOT peptide array binding signal intensity,[54],2720
same,SPOT peptide array binding signal intensity,[55],300
same,SPOT peptide array binding signal intensity,[56],3.5
same,SPOT peptide array binding signal intensity,[57],≤ 0
same,SPOT peptide array binding signal intensity,[58],25
same,SPOT peptide array binding signal intensity,[59],5.25
same,SPOT peptide array binding signal intensity,[60],275
